# Tests used:
# Experiment in all cases: PBM binding z-score (relative to random genomic background probes); higher = stronger binding; sequences stand for … in GC…GCGATTGACAGCGTAGAATGAAGG
# [1] = system: RARb homodimer (NR concentration 270 nM)
# How it was run: (§1)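 Antibodies against each partner of ligand-free nuclear receptor dimers (one per run) detected binding on custom Agilent 4×180K protein-binding microarrays after 1 h incubation. The double-stranded probes had 34-nt variable regions carrying direct-repeat seeds, single-nucleotide variants, half-site ablations and random human genomic background sequences. Binding z-scores, from regression-normalized fluorescence, use the random background probes as reference.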
# [2] = system: RARg:RXRa (NR concentration 270 nM, RXRa partner concentration 90 nM)
# How it was run: as §1
# [3] = system: RARg homodimer (NR concentration 270 nM)
# How it was run: as §1
# [4] = system: RXRa DBDmut IVT, anti-RXR (DBD mutation: RXRa K156A/R161A, NR concentration 90 nM)
# How it was run: as §1
# [5] = system: RXRa homodimer (NR concentration 180 nM)
# How it was run: as §1
# [6] = system: THRa:RXRa (NR concentration 90 nM, RXRa partner concentration 90 nM)
# How it was run: as §1
# [7] = system: THRa homodimer (NR concentration 90 nM)
# How it was run: as §1
# [8] = system: VDR homodimer (NR concentration 270 nM)
# How it was run: as §1
Sequence,PBM binding z-score [1],PBM binding z-score [2],PBM binding z-score [3],PBM binding z-score [4],PBM binding z-score [5],PBM binding z-score [6],PBM binding z-score [7],PBM binding z-score [8]
ACAGACAGGTGAGTGAAGGTTACTCAGCTGGACG,0.978,0.724,0.906,-0.643,0.869,1.68,-0.671,-0.214
CATACAGGGTGAGCTAGGCCAGAGTAGGGACGGC,0.342,0.54,0.662,-1.01,0.302,0.989,0.182,-0.497
AGAATGAGGTTAAGATCTGGGAAACAGAATACAT,0.808,2.11,1.54,1.04,2.48,2.26,0.582,0.27
AATACAGGGTCACTAGTCCAGAGTAGGTACGAAT,3.23,4.5,4.83,2.7,4.87,3.31,1.32,2.27
AATCCAGGGTCACTAGGCCAGAGTAGGTACGAAT,3.4,5.39,4.98,2.49,5.55,3.54,1.29,2.57
TAGCCTAGGTCATTCAGCGGCCAGTATAGAAAGC,2.81,5.65,4.44,1.85,3.07,2.74,0.53,1.04
CCTCGTTGGTCAAGGTCACACACGCTATAGGTAC,4.51,4.58,5.23,1.8,4.83,4.05,4.37,3.86
